Measurements as given in PubChem BioAssay (Tox21).
Values joined by “and” are separate entries in the source; they are usually repeats but may differ in a detail not shown here. Equal entries are not always repeated. Inconclusive results are not listed. Entries that show only a call come without a potency. Where a structure was tested more than once in an assay, its records may differ in their call. Active and inactive are the calls of the source. Unless noted, calls come from the whole dose curve; as a rule, active = well fitted curve in the direction sought with a large enough effect in the repeat runs; inconclusive = weak or mixed curves; inactive = no such curve, though single readings can be large; an effect the other way counts as inactive or inconclusive.

Tests used:
[1] = qHTS assay to identify small molecule agonists of the hypoxia (HIF-1) signaling pathway - cell viability counter screen (AID 1224844; calls by dose curve; note: nearly all actives have a fitted effect of over 50% in size; note: potency is the fitted concentration of half-maximal effect)
In short: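 Cytotoxicity measured by CellTiter-Glo ATP luminescence in the wells also read for beta-lactamase signal. Cells were HRE-bla ME-180 (2,000/well, 0.5% dialyzed FBS), exposed to compounds for 17 h at 37C.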

[2] = qHTS assay to identify small molecule agonists of the hypoxia (HIF-1) signaling pathway (AID 1224846; active = well fitted activation curve with a large enough effect in the signal ratio in the repeat runs, not every such curve was filed as active; the % refers to the signal ratio)
In short: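 Compounds added to ME-180 cells carrying hypoxia-response-element beta-lactamase reporter (0.5% dialyzed FBS, 5 h preplating), 17 h at 37C; agonist activity detected by CCF4-AM B/G FRET read-out.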

[3] = qHTS assay to identify small molecule agonists of H2AX - cell viability counter screen (AID 1224847; calls by dose curve; note: nearly all actives have a fitted effect of over 30% in size; note: potency is the fitted concentration of half-maximal effect)
In short: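 Read-out: CellTiter-Glo luminescence, 30 min RT. Cells: wild-type CHO-K1, 1000/well, 10% FBS, plated overnight at 37C. Treatment: 15 concentrations, 3 hr, 37C, 0.76% DMSO.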

[4] = qHTS RealTime-Glo MT Cell Viability Assay in HepG2 cells - 24 hour (AID 1224867); note: nearly all actives have a fitted effect of over 50% in size; note: potency is the fitted concentration of half-maximal effect
In short: (§1)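 Cells + NanoLuc/prosubstrate dispensed (600 cells/well) → 5 h at 37 C/5% CO2 → compounds in DMSO transferred → 40 h incubation at 37 C, luminescence read at 0, 8, 16, 24, 32, 40 h.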

[5] = qHTS RealTime-Glo MT Cell Viability Assay in HEK293 cells - 32 hour (AID 1224868); note: nearly all actives have a fitted effect of over 50% in size; note: potency is the fitted concentration of half-maximal effect
In short: (§2)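 Tox21 10K qHTS, HEK293, 600 cells/well, RealTime-Glo reagent co-dispensed with cells; 5 h preincubation, compound by pintool, 37 C, luminescence at 0–40 h.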

[6] = A CellTox Green Cytotoxicity Assay to monitor cytotoxicity in HEK293 cells - 0 hour (AID 1224869); note: nearly all actives have a fitted effect of over 50% in size
In short: (§3)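 Fluorescence from a DNA-binding dye excluded by viable cells was measured repeatedly in the same HEK293 wells (600 cells/well) during continuous compound exposure at 37 C. Each assay gives one read point: 0, 8, 16, 24, 32 or 40 h.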

[7] = qHTS RealTime-Glo MT Cell Viability Assay in HepG2 cells - 40 hour (AID 1224870); note: nearly all actives have a fitted effect of over 50% in size; note: potency is the fitted concentration of half-maximal effect
In short: (§4)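 Real-time viability: cells seeded at 600 per well together with NanoLuc and cell-permeant prosubstrate, compounds added after 5 h incubation. Luminescence tracked at 0, 8, 16, 24, 32 and 40 h of exposure.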

[8] = A CellTox Green Cytotoxicity Assay to monitor cytotoxicity in HEK293 cells - 40 hour (AID 1224871); note: nearly all actives have a fitted effect of over 45% in size; note: potency is the fitted concentration of half-maximal effect
In short: as §3

[9] = qHTS RealTime-Glo MT Cell Viability Assay in HEK293 cells - 16 hour (AID 1224872); note: nearly all actives have a fitted effect of over 50% in size; note: potency is the fitted concentration of half-maximal effect
In short: as §2

[10] = qHTS RealTime-Glo MT Cell Viability Assay in HepG2 cells - 8 hour (AID 1224873); note: nearly all actives have a fitted effect of over 55% in size
In short: as §4

[11] = qHTS RealTime-Glo MT Cell Viability Assay in HEK293 cells - 40 hour (AID 1224874); settings: RealTime-Glo luminescence; max response: stronger effect = lower value; note: nearly all actives have a fitted effect of over 50% in size; note: potency is the fitted concentration of half-maximal effect
In short: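 Luminescence, which tracks viable cell number through reduction of the prosubstrate to a NanoLuc substrate, was read over continuous 37 C culture. Cells (600/well) were premixed with reagent and rested 5 h before 23 nL of compound in DMSO was pinned.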

[12] = A CellTox Green Cytotoxicity Assay to monitor cytotoxicity in HEK293 cells - 24 hour (AID 1224875); note: nearly all actives have a fitted effect of over 45% in size
In short: as §3

[13] = A CellTox Green Cytotoxicity Assay to monitor cytotoxicity in HepG2 cells - 16 hour (AID 1224876); note: nearly all actives have a fitted effect of over 45% in size
In short: (§5)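 Real-time cytotoxicity: fluorescence of a cell-impermeant cyanine dye binding DNA of dead HepG2 cells, measured repeatedly (0–40 h) during compound exposure at 37 C. Cells seeded 600/well with reagent, dosed after 5 h.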

[14] = A CellTox Green Cytotoxicity Assay to monitor cytotoxicity in HepG2 cells - 24 hour (AID 1224878); note: nearly all actives have a fitted effect of over 45% in size; note: potency is the fitted concentration of half-maximal effect
In short: as §5

[15] = A CellTox Green Cytotoxicity Assay to monitor cytotoxicity in HepG2 cells - 40 hour (AID 1224879); note: nearly all actives have a fitted effect of over 40% in size; note: potency is the fitted concentration of half-maximal effect
In short: as §5

[16] = qHTS assay to identify small molecule antagonists of the estrogen related receptor (ERR) signaling pathway from Tox21 library (AID 1224848); note: nearly all actives have a fitted effect of over 50% in size; note: potency is the fitted concentration of half-maximal effect
In short: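 Luciferase luminescence (ONE-Glo, 30 min room temperature) was the read-out. Cells of the NTP-supplied ERR line, 2,000 per well, were given 6 h at 37 C before compound addition in DMSO and 18 h exposure at 37 C.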

[17] = qHTS assay to identify small molecule agonists of the estrogen related receptor (ERR) signaling pathway from Tox21 library (AID 1224849; calls by dose curve; note: nearly all actives have a fitted effect of over 15% in size); settings: ERR reporter cell line, ONE-Glo luciferase, 18 h
In short: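 Luminescent agonist read-out (One-Glo, 30-minute room-temperature incubation) following 18-hour compound treatment at 37 C of the ERR cell line, which had been plated 6 hours before dosing.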

[18] = qHTS RealTime-Glo MT Cell Viability Assay in HepG2 cells - 32 hour (AID 1224877); note: nearly all actives have a fitted effect of over 55% in size; note: potency is the fitted concentration of half-maximal effect
In short: as §1

[19] = qHTS assay to identify small molecule agonists of H2AX (AID 1224845; active = well fitted activation curve with a large enough effect in the signal ratio in the repeat runs, not every such curve was filed as active; the % refers to the signal ratio)
In short: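 Phospho-H2AX Ser139 measured by HTRF (ex 320 nm; em 665 and 620 nm) after 24 hr antibody incubation. Compounds, 15 concentrations, 0.76% DMSO, were applied to CHO-K1 cells for 3hr at 37C before lysis.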

OCCO
Potency [1]: inactive | Potency [2]: inactive | Potency [3]: inactive | Potency [4]: inactive | Potency [5]: inactive | Potency [6]: inactive | Potency [7]: inactive | Potency [8]: inactive | Potency [9]: inactive | Potency [10]: inactive | max response [11]: -5.99% (inactive) and -0.466% (inactive) | Potency [12]: inactive | Potency [13]: inactive | Potency [14]: inactive | Potency [15]: inactive

CCOCCOCCO
Potency [1]: inactive | Potency [2]: inactive | Potency [3]: inactive | Potency [16]: inactive | activity change, positive = activation ([17]; at 92.4 µM (top of the series)): -1.39% (inactive) and 2.46% (inactive) | Potency [4]: inactive | Potency [5]: inactive | Potency [6]: inactive | Potency [7]: inactive | Potency [8]: inactive | Potency [9]: inactive | Potency [10]: inactive | Potency [12]: inactive | Potency [13]: inactive | Potency [18]: inactive | Potency [14]: inactive | Potency [15]: inactive

O=C(c1ccc(OCCN2CCCCC2)cc1)c1c(-c2ccc(O)cc2)sc2cc(O)ccc12
Potency [1]: 43.7 µM (active) and 49 µM (active) and inactive | Potency [3]: 113 µM (active) and inactive | Potency [4]: 54.9 µM (active) and inactive | Potency [5]: 19.5 µM (active) and 23.9 µM (active) | Potency [6]: inactive | Potency [7]: 54.9 µM (active) and inactive | Potency [8]: 55 µM (active) and 54.9 µM (active) | Potency [9]: 19.5 µM (active) and 21.9 µM (active) | Potency [10]: inactive | Potency [11]: 17.4 µM (active) and 21.9 µM (active) and 23.9 µM (active) | Potency [13]: inactive | Potency [18]: 55 µM (active) and 54.9 µM (active) and inactive | Potency [14]: 55 µM (active) and 54.9 µM (active) | Potency [15]: 49 µM (active) and 26.8 µM (active)

C[C@]12CC[C@H]3[C@@H](CCC4=CC(=O)CC[C@@]43C)[C@@H]1CC[C@@H]2C(=O)CO
Potency [1]: inactive | outcome [19]: inactive | Potency [3]: inactive | Potency [16]: 27.3 µM (active) and 26.6 µM (active) | activity change, positive = activation ([17]; at 42.5 µM (top of the series)): -34.2% (inactive) | activity change, positive = activation ([17]; at 92.4 µM (top of the series)): -55.9% (inactive) | Potency [4]: inactive | Potency [5]: 24.5 µM (active) | Potency [6]: inactive | Potency [7]: inactive | Potency [8]: inactive | Potency [10]: inactive | Potency [11]: 38.9 µM (active) | Potency [12]: inactive | Potency [13]: inactive | Potency [14]: inactive | Potency [15]: inactive

C/C=C/C(=O)O
Potency [1]: inactive | Potency [2]: inactive | Potency [3]: inactive | Potency [16]: inactive | activity change, positive = activation ([17]; at 92.4 µM (top of the series)): 7.56% (inactive) and 0.71% (inactive) | Potency [4]: inactive | Potency [5]: inactive | Potency [6]: inactive | Potency [7]: inactive | Potency [8]: inactive | Potency [10]: inactive | max response [11]: 2.91% (inactive) and 4.68% (inactive) | Potency [12]: inactive | Potency [13]: inactive | Potency [14]: inactive | Potency [15]: inactive

O=C(c1ccccc1)c1ccc(O)cc1O
Potency [1]: inactive | outcome [19]: inactive | Potency [2]: inactive | Potency [3]: inactive | Potency [4]: inactive | Potency [5]: inactive | Potency [6]: inactive | Potency [7]: inactive | Potency [8]: inactive | Potency [10]: inactive | Potency [12]: inactive | Potency [13]: inactive | Potency [14]: inactive and 38.9 µM (active) | Potency [15]: inactive and 43.6 µM (active)

CCCCC/C=C/C=C/C=O
outcome [19]: inactive | Potency [2]: inactive | Potency [3]: inactive | Potency [16]: inactive and 54.5 µM (active) | activity change, positive = activation ([17]; at 92.4 µM (top of the series)): -1.92% (inactive) and -41.4% (inactive) | Potency [4]: inactive | Potency [5]: inactive | Potency [6]: inactive | Potency [7]: inactive | Potency [8]: 54.5 µM (active) | Potency [9]: inactive | Potency [10]: inactive | Potency [12]: inactive | Potency [13]: inactive | Potency [18]: inactive | Potency [14]: inactive | Potency [15]: 54.9 µM (active)

COc1cc([C@@H]2c3cc4c(cc3[C@H](O)[C@H]3COC(=O)[C@H]23)OCO4)cc(OC)c1OC
Potency [1]: inactive | Potency [2]: inactive | Potency [3]: inactive | Potency [4]: inactive | Potency [5]: 0.0489 µM (active) | Potency [6]: inactive | Potency [7]: inactive | Potency [8]: inactive | Potency [10]: inactive | Potency [12]: inactive | Potency [13]: inactive | Potency [14]: inactive | Potency [15]: inactive

O=CCc1ccccc1
Potency [1]: inactive | Potency [2]: inactive | Potency [3]: inactive | Potency [4]: inactive | Potency [5]: inactive | Potency [6]: inactive | Potency [7]: inactive | Potency [8]: inactive | Potency [10]: inactive | Potency [12]: inactive | Potency [13]: inactive | Potency [14]: inactive | Potency [15]: inactive

C[C@]12CCC(=O)C=C1CC[C@@H]1[C@@H]2C(=O)C[C@@]2(C)[C@H]1CC[C@]2(O)C(=O)CO
Potency [1]: inactive | outcome [19]: inactive | Potency [3]: inactive | Potency [4]: inactive | Potency [5]: inactive | Potency [6]: inactive | Potency [7]: inactive | Potency [8]: inactive | Potency [9]: inactive | Potency [10]: inactive | max response [11]: -10% (inactive) and -11.4% (inactive) | Potency [12]: inactive | Potency [13]: inactive | Potency [18]: inactive | Potency [14]: inactive | Potency [15]: inactive
